ChEMBL document CHEMBL4513216, “Probing the Open Global Health Chemical Diversity Library for Multistage-Active Starting Points for Next-Generation Antimalarials” (ACS Infect Dis, 2020)
The campaign covered roughly 68,000 compounds. About 2,700 (4%) showed an effect of 50% or more. For the sample, strong results were picked, then their nearest neighbours and some compounds at random.

The compounds below were run on Plasmodium berghei (assay: Screen against P. berghei liver stage (PbLuc), transformed with Luciferase, at 2uM). Settings: tested at 2 uM.
Assay type: functional, HepG2

| Compound | INHIBITION [%] |
| --- | --- |
| NC(=O)CCn1cc(CNCc2csc(N)n2)c2ccccc21 | 72.49 |
| c1cncc(COCC2CN(Cc3cccnc3)Cc3ccnn3C2)c1 (stereo not drawn) | 56.78 |
| COc1ccc(-c2nc(C(=O)NCC3CCOC3)cs2)cc1OC (stereo not drawn) | 60.09 |
| O=C(Nc1ccc(N2CCCCC2)nc1)N1CCc2sccc2C1 | -4.09 |
| O=C(CCCOCc1ccccc1)N1CCCC1c1ccccn1 (stereo not drawn) | 28.51 |
| CCc1nc(CS(=O)(=O)Cc2noc(C3CC3)n2)cs1 | -18.58 |
| CCN1CCOCC2(CCCN(C(=O)c3cccc(O)c3)C2)C1 (stereo not drawn) | 24.36 |
| Cc1cc(CNc2ccc3nc(C)sc3c2)no1 | -32.33 |
| Cc1nc[nH]c1C(=O)N1CCC2(CN(C)C(=O)O2)C1 (stereo not drawn) | 36.22 |
| Cc1cccc(OCCCNC(=O)NC(C)c2nncn2C)c1 (stereo not drawn) | -7.01 |
| COc1c(CNC(C)C(=O)NC2CCCC2)c(C(C)C)nn1C (stereo not drawn) | 3.59 |
| Cc1ncncc1C(=O)N1CCCN(Cc2ncc(Cl)n2C)CC1 | -16.3 |
| Cc1nc(CNc2ncc(Br)cn2)n[nH]1 | 33.78 |
| Cn1nnc2c1C(COCC1CC1)CN(C(=O)C1=CCCC1)C2 (stereo not drawn) | 22.68 |
| Cc1ccc(CC(=O)N2CCCC(c3cc(C(N)=O)[nH]n3)C2)cn1 (stereo not drawn) | 14.53 |
| CCOCC1CN(c2ccncn2)Cc2cnn(CC)c21 (stereo not drawn) | 32.69 |
| O=C(Cc1ccsc1)NC1CCc2c(ccc(=O)n2CC2CC2)C1 (stereo not drawn) | 6.85 |
| O=C1NC2(CCN(C(=O)N3CCOCC3)CC2)CC1c1cccnc1 (stereo not drawn) | 78.29 |
| N#CC1(C(=O)N2CCN(Cc3cscn3)CC2)CCCC1 | 34.83 |
| O=S(=O)(NC1=NCN(CCc2cccs2)CN1)c1ccc(F)cc1 | 36.15 |
| Cc1nn(C)c(N2CCOCC2)c1CNCC1CCCN1C (stereo not drawn) | 53.98 |
| Cc1nc(C(=O)N2CC[C@@]3(C[C@H](NS(C)(=O)=O)CCO3)C2)cs1 | 60.79 |
| O=C(C1CCN(c2cccnn2)C1)N1CCOCC1 (stereo not drawn) | 42.48 |

| Compound | INHIBITION [%] |
| --- | --- |
| CC1CN(c2ncnc3c2cnn3C)CCN1c1nccs1 (stereo not drawn) | 57.16 |
| CN(C)C(=O)CN1CCn2cc(Cn3cccn3)nc2C1 | 14.47 |
| Cc1nc(CN2CCO[C@H]3[C@@H](Oc4ccccn4)CC[C@@H]32)cs1 | 27.9 |
| CCS(=O)(=O)N1CCC2(CC1)CC(COC)N(c1ncccn1)C2 (stereo not drawn) | 28.45 |
| Cc1nc(-c2cc(C(=O)O)co2)cs1 | 9.95 |
| Cc1cc(N(C)C)nc(N2CC(n3cccn3)C2)n1 | 35.46 |
| COc1cccc2c1OCC(C(=O)NCCn1nc(C)c(Cl)c1C)C2 (stereo not drawn) | 24.36 |
| Cc1nc(N2CCN(C)CC2)ncc1C(=O)N1CC[C@](C)(O)[C@H](C)C1 | -5.13 |
| CC(O)(CNC(=O)NCc1cccc(-n2cncn2)c1)c1ccco1 (stereo not drawn) | -33.81 |
| Cn1cc(CNC2CCc3ncnn3C2)c(-c2cccnc2)n1 (stereo not drawn) | 13.53 |
| Clc1ccccc1-c1nnc(CNCCn2cccn2)o1 | 49.35 |
| COCc1ccc(C(=O)NS(=O)(=O)c2ccc3c(c2)CCC(=O)N3)cc1 | 24.36 |
| CN(C)c1nccc(N(C)Cc2nc3ccccc3n2C)n1 | 13.51 |
| CCc1ncnc2c1CCN(S(=O)(=O)c1ccccc1)CC2 | 5.44 |
| CCc1ncc(C(=O)N2CCN(C(=O)COc3ccccc3)CC2)cn1 | -28.5 |
| CCNC(=O)C(C)Oc1ccc(N(C)S(C)(=O)=O)cc1 (stereo not drawn) | 33.26 |
| Cc1nc[nH]c1CN(Cc1ccccc1F)C1CC(C)(C)NC(C)(C)C1 | 39.26 |
| CC(C)OCCCNC(=O)CS(=O)(=O)Cc1ccc(C(C)(C)C)cc1 | 33.22 |
| CCc1cnc(C)nc1NCCN1CCCCCC1 | 7.08 |
| CC(=O)Nn1ccc2c(nnc3c(-c4ccc(F)cc4)cnn32)c1=O | -27.89 |
| COC(=O)c1sc(C(NC(=O)c2ccccc2)C2CC2)nc1C (stereo not drawn) | -13.12 |
| COCc1nn(CC2CC2)c2c1CN(Cc1ccco1)CC2 | 38.09 |
| CC(C)(C)n1nc(C(=O)NC2CCN(CC(N)=O)CC2)cc1C1CC1 | 52.74 |

| Compound | INHIBITION [%] |
| --- | --- |
| CN(C)c1cc(C(=O)N2CCCCC2CNS(C)(=O)=O)ccn1 (stereo not drawn) | 53.11 |
| Cc1ccc2nc(C)c(C)c(C(=O)NCCCn3cnnc3)c2c1 | 10.78 |
| O=S(=O)(NCCCn1cncn1)c1ccc2c(c1)OCCO2 | 65.71 |
| CCC(C)C(=O)NCc1cccc(OCCN(C)C2CCOCC2)c1 (stereo not drawn) | -13.37 |
| Cc1cc(CN2CCc3nc(N4CCOCC4)nc(O)c3CC2)c(C)s1 | 22.84 |
| CC(=O)N1CCCC(c2cnc(-c3c(C)nn(C)c3C)cn2)C1 (stereo not drawn) | 20.08 |
| CN(Cc1ccncc1)C1CC2(CCN(c3ncccn3)CC2)C1 | 36.48 |
| CN(C)S(=O)(=O)N1C[C@H]2CC[C@@H](C1)N(Cc1ccc(F)c(F)c1)C2 | 53.12 |
| CCS(=O)(=O)NCC1OCCc2cn(CC3CCOCC3)nc21 (stereo not drawn) | 62.4 |
| CC(=O)c1c(C)nn(S(=O)(=O)c2ccc(F)cc2)c1C | 16.13 |
| O=C(CCC1CCCO1)NCc1ccccc1Cn1cncn1 (stereo not drawn) | 64.16 |
| Cc1ccc2c(n1)N(C)CCN(Cc1ccco1)C2 | 29.89 |
| COc1ccc(SC(C)C(=O)N2CCC(NC(=O)C3CC3)CC2)cc1 (stereo not drawn) | 61.74 |
| CCN(CC)[C@@H]1CN(S(=O)(=O)c2cn(C)cn2)[C@@H]2CCCO[C@H]12 | 20.21 |
| Cc1ccc(NC2CCN(C(=O)Cc3c(C)noc3C)CC2)nn1 | -25.13 |
| CC(C)c1n[nH]c(C(=O)Nc2cc[nH]n2)c1Br | 11.18 |
| CCc1nc(CN2CCN(C(=O)CCc3ccccc3)CC2)cs1 | 36.32 |
| Cn1cc(CNC2CCc3ncnn3C2)c(-c2ccncc2)n1 (stereo not drawn) | 49.88 |
| O=C(CN1C=Nc2ccccc2S1(=O)=O)NCCc1cccs1 | 6.12 |
| CCn1nc(C)cc1C(=O)N1CC[C@H](OC)[C@H]2CN(CC3CC3)C[C@H]21 | 24.51 |
| NC1(C(=O)NCCC2CN(Cc3ccco3)CCO2)CCCC1 (stereo not drawn) | 18.98 |
| CCn1ccnc1CN1CCCN(C(=O)c2cc[nH]n2)CC1 | 0.74 |
